The source of these data is ChEMBL document CHEMBL3988442, “University of Dundee, Small-Polar-MMV Screening Library” (2021).

The assay addresses T1, Methionyl-tRNA synthetase, putative (Leishmania donovani (strain BPK282A1)) (UniProt E9BF75).
T1 sequence (whole entry): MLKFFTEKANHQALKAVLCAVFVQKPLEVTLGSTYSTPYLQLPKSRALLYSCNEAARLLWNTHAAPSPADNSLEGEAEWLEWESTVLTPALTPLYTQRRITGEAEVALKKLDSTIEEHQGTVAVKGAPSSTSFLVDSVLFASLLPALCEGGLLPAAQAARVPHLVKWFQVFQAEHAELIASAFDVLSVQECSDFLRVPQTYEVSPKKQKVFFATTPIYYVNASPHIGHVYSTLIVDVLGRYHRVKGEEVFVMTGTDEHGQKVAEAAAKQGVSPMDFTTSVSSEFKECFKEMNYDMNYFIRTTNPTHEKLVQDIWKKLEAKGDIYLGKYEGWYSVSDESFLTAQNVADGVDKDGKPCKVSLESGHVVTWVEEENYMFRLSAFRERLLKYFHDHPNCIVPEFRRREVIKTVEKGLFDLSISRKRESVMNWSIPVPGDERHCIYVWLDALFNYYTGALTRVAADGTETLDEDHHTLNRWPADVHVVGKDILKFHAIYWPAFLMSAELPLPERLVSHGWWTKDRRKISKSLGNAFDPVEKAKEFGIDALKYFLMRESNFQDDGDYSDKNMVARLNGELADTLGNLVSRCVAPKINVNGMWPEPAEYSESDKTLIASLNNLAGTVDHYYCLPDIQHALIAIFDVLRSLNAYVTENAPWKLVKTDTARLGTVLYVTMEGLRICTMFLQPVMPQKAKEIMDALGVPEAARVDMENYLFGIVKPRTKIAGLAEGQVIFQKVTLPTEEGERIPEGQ
Nature of the assay: Leishmania donovani Methionine tRNA synthetase (LdMetRS):v7. Dose response assay. Type of assay: functional. More on the design: conc 80 nM, time 150 minutes. The following applies: MAX_EFFECT 5.420560748.
`COc1ccccc1NC(=O)Nc1nn(C)c2ccccc12` returned a PXC50 of less than 4.
The same measure for `COc1ccccc1NC(=O)Nc1cc(C(N)=O)ccc1OC`: less than 4; for `OCCNc1nccc(Nc2ccc(F)c(F)c2)n1`: less than 4.
